Measured values taken from PubChem BioAssay AID1159580 (chemical genetic matrix, 2015).
Values joined by “and” are separate entries in the source; they are usually repeats but may differ in a detail not shown here. Equal values may be shown once. The campaign covered roughly 5,500 compounds. About 2,000 (36%) were called active. Another 18% or so got no clear call; they are omitted. No stated cut-off is given here; in the data, active means normalized growth mostly below about 0.91 (no sharp cut-off); inconclusive means no clear call, values can overlap the other calls; inactive means mostly above about 0.92. This is one part of the list.

Assay: chemical genetic growth profiling, strain panel (AID 1159580);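 further: tested at 20 µM; growth read once vehicle control cultures reached saturation at 30 °C; 1 = growth at the plate median or of vehicle wells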
Conditions: S. cerevisiae deletion strains, growth OD

Measured: normalized growth

CNC(C)C(O)c1ccccc1 (stereo not drawn)
inactive: locus YAL013W, strain DEP1, stronger effect = lower value 1 | locus YAL021C, strain ccr4, stronger effect = lower value 1.02 | locus YAL026C, strain drs2, stronger effect = lower value 0.997 | locus YAL030W, strain snc1, stronger effect = lower value 1.01 | locus YBL061C, strain skt5, stronger effect = lower value 1 | locus YBR009C, strain hhf1, stronger effect = lower value 0.993 | locus YBR021W, strain FUR4, stronger effect = lower value 1.01 | locus YBR023C, strain chs3, stronger effect = lower value 1.01 | locus YBR171W, strain sec66, stronger effect = lower value 1.02 | locus YBR229C, strain ROT2, stronger effect = lower value 1 | locus YBR231C, strain swc5, stronger effect = lower value 1.02 | locus YBR279W, strain paf1, stronger effect = lower value 1.01 | locus YCL011C, strain gbp2, stronger effect = lower value 1.01 | locus YCL016C, strain dcc1, stronger effect = lower value 1 | locus YCL029C, strain bik1, stronger effect = lower value 1.02 | locus YCL061C, strain MRC1, stronger effect = lower value 1.02 | locus YCL069W, strain vba3, stronger effect = lower value 1.02 | locus YCR088W, strain abp1, stronger effect = lower value 1.02 | locus YDL005C, strain med2, stronger effect = lower value 1.02 | locus YDL035C, strain GPR1, stronger effect = lower value 1.01 | locus YDL040C, strain nat1, stronger effect = lower value 1.01 | locus YDL074C, strain BRE1, stronger effect = lower value 1.02 | locus YDL101C, strain DUN1, stronger effect = lower value 1 | locus YDL134C, strain PPH21, stronger effect = lower value 1.01 | locus YDL185W, strain tfp1, stronger effect = lower value 1.01 | locus YDL192W, strain arf1, stronger effect = lower value 1.03 | locus YDR001C, strain nth1, stronger effect = lower value 1.01 | locus YDR069C, strain doa4, stronger effect = lower value 1.02 | locus YDR101C, strain arx1, stronger effect = lower value 1.03 | locus YDR137W, strain rgp1, stronger effect = lower value 1.03 | locus YDR150W, strain NUM1, stronger effect = lower value 1 | locus YDR159W, strain sac3, stronger effect = lower value 0.99 | locus YDR162C, strain NBP2, stronger effect = lower value 1 | locus YDR195W, strain ref2 0.995 | locus YDR297W, strain sur2, stronger effect = lower value 1.01 | locus YDR318W, strain mcm21, stronger effect = lower value 1.02 | locus YDR334W, strain swr1, stronger effect = lower value 1.02 | locus YDR335W, strain msn5, stronger effect = lower value 1.01 | locus YDR388W, stronger effect = lower value 1.02 | locus YDR392W, strain spt3, stronger effect = lower value 1 | locus YDR502C, strain sam2, stronger effect = lower value 1.02 | locus YEL003W, strain gim4, stronger effect = lower value 1.02 | locus YEL037C, strain rad23, stronger effect = lower value 1.01 | locus YEL061C, strain CIN8 (second series), stronger effect = lower value 1.02 | locus YEL061C, strain CIN8, stronger effect = lower value 1 | locus YER015W, strain faa2, stronger effect = lower value 1.02 | locus YER016W, strain bim1, stronger effect = lower value 1.01 | locus YER110C, stronger effect = lower value 1.04 | locus YER111C, strain swi4, stronger effect = lower value 1.01 | locus YER155C, strain BEM2 (second series), stronger effect = lower value 1.02 | locus YER155C, strain BEM2, stronger effect = lower value 1 | locus YER167W, strain BCK2, stronger effect = lower value 1 | locus YFR010W, strain ubp6, stronger effect = lower value 1.03 | locus YGL078C, strain dbp3, stronger effect = lower value 1.03 | locus YGL086W, strain mad1, stronger effect = lower value 1 | locus YGL167C, strain pmr1, stronger effect = lower value 1.02 | locus YGL173C, strain kem1, stronger effect = lower value 1.01 | locus YGL227W, strain vid30, stronger effect = lower value 1.01 | locus YGL240W, strain doc1, stronger effect = lower value 1.04 | locus YGL248W, strain PDE1, stronger effect = lower value 1.01 | locus YGL253W, strain hxk2, stronger effect = lower value 1.01 | locus YGR078C, strain PAC10, stronger effect = lower value 1.01 | locus YGR135W, strain pre9, stronger effect = lower value 1.03 | locus YGR252W, strain gcn5, stronger effect = lower value 1.01 | locus YHR013C, strain ard1, stronger effect = lower value 1.02 | locus YHR027C, strain rpn1, stronger effect = lower value 1.02 | locus YHR030C, strain SLT2, stronger effect = lower value 1 and 1.02 | locus YHR079C, strain IRE1 (second series), stronger effect = lower value 1.02 | locus YHR079C, strain IRE1, stronger effect = lower value 1.04 | locus YHR094C, strain hxt1, stronger effect = lower value 1.03 | locus YHR129C, strain ARP1, stronger effect = lower value 1 | locus YHR142W, strain chs7, stronger effect = lower value 1.02 | locus YHR200W, strain rpn10, stronger effect = lower value 1.02 | locus YIL066C, strain RNR3, stronger effect = lower value 1 | locus YIL073C, strain SPO22, stronger effect = lower value 1.06 | locus YIL125W, strain kgd1, stronger effect = lower value 1.02 | locus YIR030C, strain dcg1, stronger effect = lower value 1.02 | locus YJL092W, strain hpr5, stronger effect = lower value 1.01 | locus YJL095W, strain BCK1 (second series), stronger effect = lower value 1.01 | locus YJL095W, strain BCK1, stronger effect = lower value 0.99 and 0.983 | locus YJL115W, strain asf1, stronger effect = lower value 1.03 | locus YJL129C, strain trk1, stronger effect = lower value 1.03 | locus YJL134W, strain LCB3, stronger effect = lower value 1 | locus YJL154C, strain vps35, stronger effect = lower value 1.01 | locus YJL164C, strain tpk1, stronger effect = lower value 1.01 | locus YJL166W, strain qcr8, stronger effect = lower value 1.03 | locus YJL168C, strain set2, stronger effect = lower value 1.02 | locus YJL187C, strain SWE1 (second series), stronger effect = lower value 1
